{"source": "ChEMBL document CHEMBL3988442", "about": "“University of Dundee, Small-Polar-MMV Screening Library” (2021)", "note": "About 950 (1.4%) of roughly 69,000 compounds showed an effect of 50% or more. For the sample, strong results were picked, then their nearest neighbours and some compounds at random.", "data": [{"system": "Mycobacterium tuberculosis", "experiment": "Cornell M. t heat shock assay; further: in the data most compounds retested in dose-response had high values", "format": "functional, organism-based", "parameters": "dose or concentration left out as unconfirmed", "units": {"Percent Effect": "%"}, "values": [{"smiles": "O=C(Nc1ccc(F)cc1)C1CCc2ccccc2N1", "note": "(configuration not stated)", "Percent Effect": 1.641}, {"smiles": "Cn1cc(CN2C[C@@H]3COC[C@]3(C(=O)NCCc3ccccc3)C2)cn1.O=C(O)C(F)(F)F", "Percent Effect": -18.43}, {"smiles": "O=C(NCC1CCOCC1)[C@H]1C[C@@H]2CCN(Cc3ccccc3)C[C@H]2O1.O=C(O)C(F)(F)F", "Percent Effect": -21.55}, {"smiles": "Clc1cc(CN2CCCN3CCCC3C2)c2ncccc2c1", "note": "(configuration not stated)", "Percent Effect": 99}, {"smiles": "O=C(O)C(F)(F)F.c1csc(NCc2n[nH]c3c2CCN(CC2CC2)C3)n1", "Percent Effect": -23.28}, {"smiles": "CCc1c(C)sc2ncnc(N3CC[C@@H](N4CCOCC4)[C@H](O)C3)c12", "Percent Effect": 11.35}, {"smiles": "CC(=O)N1CCC2(CCCN2Cc2cnn(C)c2)CC1.O=C(O)C(F)(F)F", "Percent Effect": -13.44}, {"smiles": "Cc1cccc(CN2C(=O)CC[C@@H]3[C@H]2CCN3Cc2ccc(C)s2)n1.O=C(O)C(F)(F)F.O=C(O)C(F)(F)F", "Percent Effect": 6.515}, {"smiles": "Cc1c(Cl)c(CN2CCCC2Cn2cncn2)nc2ccccc12", "note": "(configuration not stated)", "Percent Effect": 54.06}, {"smiles": "CCc1ocnc1C(=O)N1CCOC(CCCC(C)C)C1", "note": "(configuration not stated)", "Percent Effect": 2.233}, {"smiles": "Cc1csc(N(C)C(=O)C(c2c(F)cccc2Cl)N(C)C)n1", "note": "(configuration not stated)", "Percent Effect": 16.08}, {"smiles": "CN1CCC(N2Cc3nc(N)ncc3C2=O)CC1", "Percent Effect": -6.315}, {"smiles": "CN(CCCc1ccccc1)Cc1nc2c(cnn2C)c(=O)[nH]1", "Percent Effect": 59.96}, {"smiles": "CC(C)CN1CCC(N2CCC(C(=O)N(C)C)CC2)CC1.O=C(O)C(F)(F)F.O=C(O)C(F)(F)F", "Percent Effect": 9.102}, {"smiles": "Cc1cccc(CN(Cc2ccccn2)S(=O)(=O)N(C)C)c1", "Percent Effect": -11.53}, {"smiles": "Cn1ccnc1-c1ccc(NC[C@H]2CCc3ccccc3O2)nn1", "Percent Effect": 50.1}, {"smiles": "Cc1cnc(NC(=O)c2cccc(CN(C)Cc3ncccc3C)c2)s1", "Percent Effect": 62.95}, {"smiles": "c1cncc(-c2ccc3c(c2)C2(CCNCC2)CC3)c1", "Percent Effect": -40.79}, {"smiles": "O=C(Nc1cnccn1)[C@@H]1CC[C@@H]2[C@@H](CCN2Cc2nccs2)O1.O=C(O)C(F)(F)F", "Percent Effect": 0.9525}, {"smiles": "c1ccc(O[C@H]2COCCN(Cc3cccc4c3OCO4)C2)cc1", "Percent Effect": -21.01}, {"smiles": "CCC(C)NC(=O)CS(=O)(=O)Cc1nc(-c2cccs2)no1", "note": "(configuration not stated)", "Percent Effect": 65.94}, {"smiles": "Cc1ccc(NC(=O)C(C)N2CCCN(c3nccs3)CC2)c(C)c1", "note": "(configuration not stated)", "Percent Effect": 58.85}, {"smiles": "C1CC(CN2CCc3c(nnn3CC3CC3)C2COCC2CC2)C1.O=C(O)C(F)(F)F", "note": "(configuration not stated)", "Percent Effect": -20.7}, {"smiles": "Cc1cnn(CC(C)NCc2csc(-c3ncccn3)n2)c1", "note": "(configuration not stated)", "Percent Effect": 10.59}, {"smiles": "CCc1nnc2n1CCN(Cc1csc(-c3ccc(C)o3)n1)C2", "Percent Effect": 49.84}, {"smiles": "O=C(NC1CCCC1)c1nc2c(o1)CN(C(=O)CCO)C2", "Percent Effect": 6.229}, {"smiles": "CN(Cc1ccncc1)C1COC2(CCN(Cc3cccs3)CC2)C1.O=C(O)C(F)(F)F.O=C(O)C(F)(F)F.O=C(O)C(F)(F)F", "note": "(configuration not stated)", "Percent Effect": 10.37}, {"smiles": "CC(C)Oc1ccc(CNC(=O)C2CCS(=O)(=O)C2)cn1", "note": "(configuration not stated)", "Percent Effect": -25.56}, {"smiles": "c1ccc(-c2nc3c(c(NCc4nnc5n4CCC5)n2)CCNC3)cc1", "Percent Effect": -1.823}, {"smiles": "O=C(N1CCCC1)N1CCC2(CC1)CN(c1cccnc1)C(=O)CO2.O=C(O)C(F)(F)F", "Percent Effect": -4.597}, {"smiles": "O=C(O)C(F)(F)F.O=C(c1ccsc1)N1C[C@H]2CCC[C@@]2(COCc2cccnc2)C1", "Percent Effect": -16.41}, {"smiles": "CNC(=O)C1CN(c2ccc(F)cc2)CCN1.Cl", "note": "(configuration not stated)", "Percent Effect": -9.726}, {"smiles": "Cc1nc(NC(=O)CCc2c(C)nc3cc(O)nn3c2C)sc1C", "Percent Effect": 27.32}, {"smiles": "CC(C)c1noc(CS(=O)(=O)CC(=O)NCc2ccccc2)n1", "Percent Effect": 49.68}, {"smiles": "Cc1cc(C)cc(CNC(C)c2c(C)nn(C)c2C)c1", "note": "(configuration not stated)", "Percent Effect": -33.33}, {"smiles": "Cc1cc(N2CCN(Cc3ccnn3C)CC2)cc(C2CCCN2)n1.Cl", "note": "(configuration not stated)", "Percent Effect": -17.02}, {"smiles": "CC(C)NC(=O)N1CCC2(CCC(=O)N2CCN2CCCC2)CC1.O=C(O)C(F)(F)F", "Percent Effect": -7.519}, {"smiles": "O=C(O)CC(O)(CC(=O)O)C(=O)O.c1cncc(-c2nccc(CN3CCC(N4CCCCC4)CC3)n2)c1", "Percent Effect": -13.06}, {"smiles": "COCC(=O)N1CCN(Cn2nc(C)c(Br)c2C)CC1", "Percent Effect": -1.426}, {"smiles": "CC(C)Oc1cccc(CN2CCC(C(C)N3CCOCC3)CC2)c1", "note": "(configuration not stated)", "Percent Effect": 91.46}, {"smiles": "O=C(O)C(F)(F)F.O=C(O)C(F)(F)F.O=C1COC2(CCN(Cc3cccnc3)CC2)CN1", "Percent Effect": -2.798}, {"smiles": "O=C(c1csc2nc(-c3ccc(Cl)cc3)cn12)N1CCCC(CO)C1", "note": "(configuration not stated)", "Percent Effect": 17.74}, {"smiles": "CN(C)S(=O)(=O)c1ccc(-c2nc(C#N)c(NC3CCCCC3)o2)o1", "Percent Effect": 5.856}, {"smiles": "COC(=O)N1CCC(Nc2cccc(F)c2C(C)=O)C1", "note": "(configuration not stated)", "Percent Effect": 10.56}, {"smiles": "Cc1ccc(CN(C)C(=O)c2n[nH]c(N)c2-c2ccccc2)o1", "Percent Effect": -6.81}, {"smiles": "CCc1cc(NC2CCN(S(C)(=O)=O)CC2)n2nc(C)c(C)c2n1", "Percent Effect": 105.8}, {"smiles": "COCCNC(=O)Cn1ccc2ccc(F)cc21", "Percent Effect": 14.54}, {"smiles": "CC(=O)N1N=C(c2cccs2)OC1C(=O)Nc1ccccc1", "note": "(configuration not stated)", "Percent Effect": 6.727}, {"smiles": "O=c1cc(CN2CCCC2)nc2n1CCCN(CC1CC1)C2", "Percent Effect": 59.59}, {"smiles": "Cc1csc(CN2CC[C@H]3C[C@H](c4nc(C)no4)O[C@@H]3C2)n1.O=C(O)C(F)(F)F", "Percent Effect": -42.3}, {"smiles": "O=C(N[C@H]1CN(Cc2ccsc2)[C@@H]2CCCO[C@H]12)C1CC1.O=C(O)C(F)(F)F", "Percent Effect": 2.811}, {"smiles": "O=C(N1CCCCC1)N1CCN(CC(O)c2ccccc2)CC1", "note": "(configuration not stated)", "Percent Effect": -21.19}, {"smiles": "COCCN1C2(CCN(CC3CC3)C2)c2ccccc2S1(=O)=O.O=C(O)C(F)(F)F", "note": "(configuration not stated)", "Percent Effect": 3.018}, {"smiles": "Clc1ccccc1C1(c2ccnc(C3CC3)n2)CCNCC1", "Percent Effect": -18.26}, {"smiles": "O=C(c1ccc[nH]1)N1CCCn2c(CN3CCCCC3)nnc2C1", "Percent Effect": 16.28}, {"smiles": "O=C1NCCN1CCNc1cc(-c2ccncc2)nc2ccnn12", "Percent Effect": -39.13}, {"smiles": "c1ccc(OCCNc2ncnc3sc4c(c23)CCNC4)cc1", "Percent Effect": 56.72}, {"smiles": "O=C(O)C(F)(F)F.c1cnc(N2CCO[C@@H]3CN(Cc4ccoc4)C[C@@H]3C2)nc1", "Percent Effect": -2.175}, {"smiles": "O=C(CC1CN(Cc2ccccc2)CCO1)NCCN1CCOCC1", "note": "(configuration not stated)", "Percent Effect": -41.8}, {"smiles": "Cc1noc(-c2ccc(N3CCN(Cc4ncccc4C)CC3)nc2)n1", "Percent Effect": -11.68}, {"smiles": "Cc1ccc(N2CCC3(CCN(C(=O)c4ccccn4)CC3)CC2)nn1.O=C(O)C(F)(F)F.O=C(O)C(F)(F)F", "Percent Effect": -19.27}, {"smiles": "CCn1ncc2c1CN(CCc1cccc(Cl)c1)CC2COC.O=C(O)C(F)(F)F.O=C(O)C(F)(F)F", "note": "(configuration not stated)", "Percent Effect": -10.95}]}]}
